We go through 40 compounds from PubChem BioAssay (NCATS).

Structures are written as SMILES. Inconclusive results are not listed. Values without a mark were called inactive. Activity calls are given as the source filed them. Calls follow the shape of the dose curve; as a rule, active = well fitted activation curve with a large enough effect; inconclusive = small, poorly fitted or top-dose-only effect; inactive = no such curve, though single readings can be large or run the other way. Positions of bridges follow the written chain, without caps; N, C: chain ends. Non-standard residues stand in square brackets, D forms with d. Residues, ends and D or L forms follow the SMILES beside them. hArg = N=C(N)NCCCC[C@H](N)C(=O)O; Mpa = O=C(O)CCS
Potency is read from the fitted curve at half-maximal effect.

Cellular tumor antigen p53 (Homo sapiens), sequence (P04637 whole entry, looked up): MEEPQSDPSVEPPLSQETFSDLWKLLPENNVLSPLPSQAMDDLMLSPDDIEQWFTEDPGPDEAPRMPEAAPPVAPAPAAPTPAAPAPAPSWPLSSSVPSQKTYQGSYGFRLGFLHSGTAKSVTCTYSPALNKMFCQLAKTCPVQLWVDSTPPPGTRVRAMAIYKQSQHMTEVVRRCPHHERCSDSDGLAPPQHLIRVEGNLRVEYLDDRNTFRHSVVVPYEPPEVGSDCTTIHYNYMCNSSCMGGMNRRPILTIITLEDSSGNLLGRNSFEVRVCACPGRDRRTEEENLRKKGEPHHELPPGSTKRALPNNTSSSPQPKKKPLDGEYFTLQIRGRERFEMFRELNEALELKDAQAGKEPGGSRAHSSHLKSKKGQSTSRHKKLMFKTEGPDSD

The assay concerns the target Cellular tumor antigen p53 (Homo sapiens) (UniProt P04637). The experiment in a line: Primary qHTS for small molecule compounds that upregulate eGFP-tagged delta133p53alpha (in N-terminal) cells. (AID 2060322). Also: nearly all actives have a fitted effect of over 75% in size.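 As to activation: series mostly up to about 56 µM; 0% = DMSO vehicle and 100% = reference activator.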 To be noted: NCI-H358 eGFP-delta133p53alpha fluorescence, 24 h; activation: active compounds read high. The procedure, abridged:
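NCI-H358 cells pre-induced 24 h with 10 ng/ml doxycycline to express N-terminal eGFP-delta133p53alpha, then dosed 24 h at 37C without doxycycline; fixed, Hoechst-stained, GFP intensity by laser scanning cytometry, normalized to DMSO (0%) and 57.5 uM 5-azacytidine (100%).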
(In general: In qHTS, concentration-response curves come from the screen itself.)
For the compound `C=CCNc1nc(NCC=C)nc(N2CCN(C(c3ccc(F)cc3)c3ccc(F)cc3)CC2)n1`, the activation was -14.2%. The same measure, in the same setting: the figure for `CC(=O)NS(=O)(=O)c1ccc(N)cc1` is -1.67%; for `N#CC1(c2ccc(F)cc2)CCC(=O)CC1` it is -18.6%; for `O=C(c1ccccc1)c1ccccc1` it is 16.4%. Consider `CCCCC(CC)CN=C(N)NC(N)=NCCCCCCN=C(N)NC(N)=NCC(CC)CCCC` (stereo not given), for which the Potency is 13.8 µM (active).

As to `CCCCCC(C)N` (stereo not given), the activation was 28.8%. On the same count and under the same terms, the figure for `O=P(O)(O)OCC(O)CO` (stereo not given) is -9.21%; for `CCN(CC)CCN` it is -0.837%.

On to `Cc1ccc(-c2ccccc2C#N)cc1`, for which the activation was -11.9%. With `NC(=O)n1c(O)c(C(=O)c2cccs2)c2cc(Cl)ccc21`, the activation was -6.21%.

Regarding `C#C[C@]1(O)CC[C@@H]2[C@@H]3CCC4=CC(=O)CC[C@@H]4[C@H]3CC[C@@]21CC`, the activation was 25.3%. For the compound `C=CC(=O)Nc1cc(NC(=O)c2ccc(C)c(NC(=O)c3ccno3)c2)cc(C(F)(F)F)c1`, the activation was 4.58%. For the compound `N#CC(=Cc1ccc(O)c(O)c1)C(=O)NCc1ccccc1`, the Potency was 34.3 µM (active). For `C[C@@H](N)C(=O)O`, the activation was 5.02%. On the same count and under the same terms, the figure for `Nc1ccccc1NC(=O)CCCCCCC(=O)Nc1ccccc1` is -13.4%; for `CCCC(=O)c1cc(O)c(O)cc1O` it is -37.9%. On to `O=C1NC(c2ccccc2)(c2ccccc2)C(=O)N1COP(=O)(O)O`, for which the activation is -11.9%. With `COc1cc(C(=O)NC2CCCNC2)cc(OC)c1OC` (stereo not given), the activation is -3.95%. On the same count and under the same terms, with `COC(=O)c1cc(Cl)ccc1OC` the figure was 2.51%; with `Nc1ccc(-c2ccc3ccccc3n2)cc1`, 29.5%.

For `CC(=O)N1C[C@H](O)C[C@H]1C(=O)O`, the activation was 14.2%. As to `c1ccc(CC2=NCCN2)cc1`, the activation is -3.95%. The same measure, in the same setting: the figure for `CC=CCC(C)C(O)C1C(=O)NC(CC)C(=O)N(C)CC(=O)N(C)C(CC(C)C)C(=O)NC(C(C)C)C(=O)N(C)C(CC(C)C)C(=O)NC(C)C(=O)NC(C)C(=O)N(C)C(CC(C)C)C(=O)N(C)C(CC(C)C)C(=O)N(C)C(C(C)C)C(=O)N1C` (stereo not given) is -6.27%. Take `CCCCN(CCCC)C(C(N)=O)c1ccc(OC)cc1` (stereo not given): the activation is 20.9%.

Turning to `O=C1OC(OC(=O)c2cccnc2Nc2cccc(C(F)(F)F)c2)c2ccccc21` (stereo not given), the activation is -25.4%. With `CCOc1ccc(NC(C)=O)cc1`, the activation is 7.53%. Take `CC1(C)[C@H](O[C@H]2O[C@H](C(=O)O)[C@@H](O)[C@H](O)[C@H]2O[C@@H]2O[C@H](C(=O)O)[C@@H](O)[C@H](O)[C@H]2O)CC[C@@]2(C)[C@H]1CC[C@]1(C)[C@H]2C(=O)C=C2[C@H]3C[C@@](C)(C(=O)O)CC[C@]3(C)CC[C@]21C`: the activation was -5.71%. Regarding `NC(=O)[C@@H]1CSSCCC(=O)N[C@@H](CCCCN=C(N)N)C(=O)NCC(=O)N[C@@H](CC(=O)O)C(=O)N[C@@H](Cc2c[nH]c3ccccc23)C(=O)N2CCC[C@H]2C(=O)N1` ([Mpa][hArg]GDWPC-NH2; disulfide 1-7), the activation was 2.82%. Same read-out and setting: the figure for `NC1CCN(c2cccc(Cl)n2)CC1` is -10.7%; for `O=C(O)Cn1c(=O)n(Cc2ccc(Br)cc2F)c(=O)c2ccc(Cl)cc21` it is -5.08%. On to `COc1ccc(-c2cc(C(F)F)nn2-c2ccc(S(N)(=O)=O)cc2)cc1F`, for which the activation is -21.8%. For `CCOC(=O)C1=C(C)NC(C)=C(C(=O)OCC)C1c1ccccc1/C=C/C(=O)OC(C)(C)C`, the activation is 17.5%. As to `CC(C)CCCC(C)CCCC(C)CCCCC(C)CCCC(C)CCCC(C)C` (stereo not given), the activation is 14.1%. Same read-out and setting: with `CCc1cccc2c(CCO)c[nH]c12` the figure was -27.7%; with `O=C(NCN1CCOCC1)c1cnccn1`, -15.3%. As to `O=C(O)[C@H]1O[C@H](Oc2cc3oc(-c4ccccc4)cc(=O)c3c(O)c2O)[C@H](O)[C@@H](O)[C@H]1O`, the activation was 28.4%. Turning to `OC(CCN1CCCCC1)(c1ccccc1)c1ccccc1`, the activation was 1.69%.

For the compound `NS(=O)(=O)c1ccc(C(=O)O)cc1`, the activation is -37.9%. Regarding `CC=CC1=C(C(=O)O)N2C(=O)[C@H](NC(=O)[C@H](N)c3ccc(O)cc3)[C@@H]2SC1`, the activation is 11.1%.

In the case of `CN1C(=O)c2ccccc2C1=O`, the activation was 7.53%.
